Test results: PubChem BioAssay AID492997 (Johns Hopkins Ion Channel Center, 2010)
Screen size: about 4,900 compounds; about 2,000 (41%) were called active.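 How the source made its calls: active means thallium signal drop beyond 5 SD of the untreated control mean, on both duplicate plates; inactive means the rest.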 The set was probably picked from earlier hits. These entries were drawn from the full list.

Experiment: thallium flux in non-induced HEK293 cells, confirmation, counter-screen for KCNK9 inhibitor project, cell-based, second counter screen, non-induced KCNK9-HEK293 (AID 492997);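 on inhibition: plate controls were buffer only IC0 wells for no effect and SID17386958 at its maximal inhibitory level for full effect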
Details: non-induced KCNK9-HEK293, FluxOR thallium flux, at 10 µM; hits give high values

Structure (SMILES) | inhibition
Cc1c(C(=O)Nc2ccccn2)oc2ccc(Br)cc12 | 29.5% (active)
COc1cc(NC(=S)NCCSc2ccc(C)cc2)cc(OC)c1 | 24% (active)
Cc1cccc(C(=O)Nc2ccccc2N2CCN(c3ccc(F)cc3)CC2)c1 | 29.5% (active)
Cc1cccc(NC(=O)N(Cc2cc3cc(C)cc(C)c3[nH]c2=O)CC2COCCO2)c1 (centres undefined) | inactive
CCC1=NN(C(=O)Cc2ccc([N+](=O)[O-])cc2)C(O)(c2ccc(Br)cc2)C1 (centres undefined) | 28.5% (active)
Cc1csc(Nc2ccc(Cl)cc2)[n+]1-c1ccc(Cl)cc1 | inactive
COc1cccc(COC(=O)C2CCN(S(=O)(=O)c3ccc(Cl)cc3)CC2)c1OC | inactive
CCOC(=O)C1(CCOc2ccccc2)CCN(Cc2cc(OC)c(O)cc2Cl)CC1 | inactive
O=C(Nc1ccc(Br)c2cccnc12)c1ccc(Cn2cc([N+](=O)[O-])cn2)o1 | 31% (active)
CCOc1ccc(C(C)C)cc1S(=O)(=O)n1nc(C)cc1C | 39.5% (active)
CCOC(=O)c1c(NC(=O)CSc2cn(CC)c3ccccc23)sc2c1CCC2 | inactive
Cc1cc2ccccn2c1C(=O)c1cccc(S(=O)(=O)N2CCOCC2)c1 | inactive
O=C(NC(=S)Nc1ccccc1C(=O)O)c1ccc(-c2ccc(Br)cc2)o1 | inactive
COc1ccc(OC)c(C(=O)c2coc3ccc(OC)cc23)c1 | 27% (active)
CCOC(=O)C(C)n1cnc2scc(-c3ccc(C)c(C)c3)c2c1=O (centres undefined) | inactive
Cc1ccc(C)c(NC(=S)NNC(=S)Nc2ccc(C(C)C)cc2)c1 | inactive
Cc1nn(CC(=O)Nc2nc3ccccc3s2)c(C)c1[N+](=O)[O-] | 33.5% (active)
CC1(C)CC(=O)CC2(C1)NCC(c1ccccc1Cl)c1c2[nH]c2ccccc12 (centres undefined) | 33% (active)
CCOc1ccccc1NC(=O)C12CC3CC(C1)CC(c1ccc(C)cc1)(C3)C2 | inactive
COc1cccc(-c2cnc(OC(C)(C)C)nc2OC(C)(C)C)c1 | inactive
COc1cccc(CN(C)C(=O)CC23CC4CC(CC(C4)C2)C3)c1OC | inactive
CCC(c1nnnn1Cc1ccco1)N(CCc1ccccc1)Cc1cc2cccc(C)c2[nH]c1=O (centres undefined) | 33.5% (active)
CC(C)(C)NC(=O)NC(=O)CN1CCC(Cc2ccccc2)CC1 | inactive
CCCCN(Cc1ccccc1)C(=O)C1CCN(Cc2sccc2C)CC1 | inactive
O=C(Oc1ccc(Br)cc1C(=S)N1CCOCC1)c1cccc([N+](=O)[O-])c1 | inactive

Structure (SMILES) | inhibition
CCCCNC(=S)N/N=C1\CCCCc2ccccc21 | inactive
C=CCN(N=Nc1cccc([N+](=O)[O-])c1)c1cccc([N+](=O)[O-])c1 | 39% (active)
Cc1onc(-c2ccc(Cl)cc2)c1-c1ccnn1S(=O)(=O)c1ccc(Cl)cc1 | 46.5% (active)
COC(=O)c1cccc(C(=O)N2CCCC(Nc3ccc4c(c3)OCCO4)C2)c1 (centres undefined) | inactive
CSc1cccc(NC(=S)N(C(C)C)C(C)c2ccccn2)c1 (centres undefined) | 24.5% (active)
COc1cc(Cl)ccc1OCc1cc(C(=O)N2CC[C@@H]3CCCC[C@H]3C2)no1 | inactive
Cc1ccc(CN2CCN(/N=C/c3ccco3)CC2)c(C)c1 | inactive
CC(Oc1ccc2ccccc2c1)C(=O)NNC(=S)NC(=O)c1ccco1 (centres undefined) | inactive
Cc1cc(Oc2ccc(Cl)cc2)nc(SCC(=O)c2ccccc2)n1 | 28% (active)
COc1cccc(NC(=S)N(CCc2c(C)[nH]c3ccccc23)Cc2ccco2)c1 | 30% (active)
Cc1ccc(OCc2cc(C(=O)N(C)CCc3ccccc3)no2)cc1C | inactive
Cc1ccccc1CSc1nnc(CCCCCNC(=O)OC(C)(C)C)o1 | 22% (active)
CCOC(=O)C(C)Sc1nc2ccccc2c(=O)n1CC1CCCCC1 (centres undefined) | 31.5% (active)
O=C(NCc1ccccc1)C1=C[C@@H](C2CCCCC2)C[C@@H](OCc2ccc(CO)cc2)O1 | inactive
CCOC(=O)N1CCN(C(=O)COc2ccc3oc4c(c3c2)CCCC4)CC1 | inactive
O=C(C[C@H]1C(=O)N(c2ccc(F)c(F)c2)C[C@@H]1Cc1ccccc1)Nc1ccccc1 | 37% (active)
O=C(NCc1ccco1)c1ccc(NS(=O)(=O)c2cccc([N+](=O)[O-])c2)cc1 | inactive
CC1(C)CC(N2CCN(C(c3ccccc3)c3ccccc3)CC2)=CC(=[N+]2CCCCC2)C1 | 36% (active)
O=C(N/N=C/c1ccccn1)c1cccc(NC(=O)c2ccc(Cl)cc2)c1 | 22.5% (active)
CCCCC(=O)Nc1ccccc1N1CCN(c2ccc(F)cc2)CC1 | 43% (active)
O=C(CSCc1ccc(Cl)cc1)N1CCN(Cc2ccc3c(c2)OCO3)CC1 | inactive
Cc1[nH]c2ccccc2c1CCN(Cc1cccs1)C(=S)NC(C)(C)C | inactive
O=[N+]([O-])c1ccc(N2CCN(CC(O)COc3ccccc3)CC2)cc1 (centres undefined) | inactive
CCCOc1ccc2c3c(c(=O)oc2c1OCCC)CCC3 | 48.5% (active)
COC(=O)Cn1cnc2scc(-c3ccc(C)c(C)c3)c2c1=O | inactive

Structure (SMILES) | inhibition
N#Cc1nc(Cc2cccc3ccccc23)oc1NCc1ccc2c(c1)OCO2 | 53.5% (active)
Cc1ccc(CN(N=Nc2nonc2N)c2nonc2N)c(C)c1 | 43.5% (active)
CCCCOC(=O)CCCc1ccc([N+](=O)[O-])cc1[N+](=O)[O-] | inactive
CCOc1ccc(OCc2ccc(C(=O)Nc3cccc(C)n3)o2)cc1 | inactive
O=C(CNCCC1=CCCCC1)Nc1ccccc1N1CCCCCC1 | 38.5% (active)
CC1=CC(C)(C)N(C(=O)CSc2nnc(-c3ccccc3)o2)c2ccc(C)cc21 | inactive
CCOC(=O)[C@@H]1[C@H]2COc3ccc(Br)cc3[C@H]2N2C(=O)N(c3ccc(Cl)cc3)C(=O)[C@@]12C | 36% (active)
CCOC(=O)c1c(NC(=O)CCCN2CCOCC2)sc2c1CC(C)(C)OC2 | inactive
COc1cc(Cl)c(S(=O)(=O)N2CCN(Cc3ccc4c(c3)OCO4)CC2)cc1Cl | inactive
CC1=C/C(=N\OS(=O)(=O)c2ccccc2)C=CC1=O | inactive
O=C1/C(=C/c2ccc3c(c2)OCO3)CCC/C1=C\c1ccc2c(c1)OCO2 | inactive
COc1ccc(NC(=O)CN(C)CC(=O)Nc2cccc(C(F)(F)F)c2)cc1 | inactive
CC(C)(C)C1CCC(C(=O)NCC(c2cccs2)N2CCOCC2)CC1 (centres undefined) | inactive
COc1cccc(-c2cc3nc4c(c(N5CCC6(CC5)OCCO6)n3n2)CCCC4)c1 | 27% (active)
O=C(Cc1ccccc1)n1nc(-c2ccccc2)nc1NCc1ccco1 | 33% (active)
CCCSc1nc(NCc2ccco2)c2c3c(sc2n1)COC(C)(CC)C3 (centres undefined) | 38.5% (active)
O=C1CC(c2ccccc2)=NN1c1ccc([N+](=O)[O-])cc1 | inactive
CCN(CC)C(=O)CC1(c2ccccc2OC)CCOC(C(C)C)C1 (centres undefined) | 38% (active)
O=S(=O)(c1ccc(F)cc1)N1CCN(Cc2ccccc2C(F)(F)F)CC1 | inactive
COc1cccc(OC)c1C(=O)Nc1sc2c(c1C(N)=O)CCCC2 | inactive
Clc1ccc(CSc2nnc(/C=C/c3ccccc3)o2)c(Cl)c1 | inactive
Cc1nc(N2CCN(c3ccccn3)CC2)c2c(C)c(C(=O)Nc3ccc(F)c(Cl)c3)sc2n1 | 24.5% (active)
COc1ccc(-c2oc(/N=C/N3CCCC3)c(C#N)c2-c2ccc(OC)cc2)cc1 | inactive
O=C1CC(NNc2ccccc2)C(=O)N1c1cccc(Cl)c1 (centres undefined) | inactive
O=c1cc(CN2CCN(c3cccc(Cl)c3)CC2)c2cc3c(cc2o1)CCCC3 | inactive

Structure (SMILES) | inhibition
CC(C)(C)SCCSC1=CC(=O)CC(c2ccccc2)C1 (centres undefined) | inactive
C/C(=N\NC(=S)Nc1ccc(C)cc1)c1cc2ccccc2o1 | inactive
COc1ccc(C2Nc3ccccc3C(=O)N2Cc2ccccc2)cc1Cn1nnc2ccccc21 (centres undefined) | 39% (active)
COC(C(=O)Nc1ccc(S(=O)(=O)Nc2ccc(C)c(C)c2)cc1)c1ccccc1 (centres undefined) | inactive
O=C(Nc1ccc(Oc2ccccc2)cc1)c1ccco1 | 39.5% (active)
O=C(NCCc1ccccc1)c1ccc2c(c1)N(Cc1ccccc1)CCS2 | 29% (active)
Cc1ccc2c(c1)N(C(=O)CCC(=O)N1CCc3ccccc3C1)CCO2 | inactive
Cc1ccccc1N1CCN(Cc2nc(Cc3ccccc3F)no2)CC1 | inactive
Fc1cccc(Cl)c1CSc1ccc(-c2ccco2)nn1 | 32% (active)
Cc1cc(C)cc(NC(=O)CSCc2cnn(-c3ccccc3)c2-n2cccc2)c1 | inactive
COc1ccc(C(C)=O)cc1COc1ccc(Cl)c(C)c1 | 37% (active)
Brc1ccc(C2CC(c3ccccc3)=Nc3ccccc3N2)cc1 (centres undefined) | 34.5% (active)
O=C(NC1Cc2ccccc2C1)c1cc(COc2cccc(C(F)(F)F)c2)on1 | 28% (active)
O=C(Nn1c(SCc2ccc([N+](=O)[O-])cc2)nc2ccccc2c1=O)c1ccc(F)cc1 | inactive
COc1cccc2sc(NNC(=O)c3nc4ccccc4s3)nc12 | inactive
Cc1ccc(N2CCN(S(=O)(=O)c3ccc(F)cc3)CC2)c(C)c1 | inactive
CCc1cccc(C)c1N(C(=O)Cn1c(CO)nc2ccccc21)C(C)COC (centres undefined) | 33% (active)
C=CCOc1ccc(/C=N/NC(=O)C(C)Sc2ccccn2)cc1OCC (centres undefined) | 39% (active)
CN(CCC(=O)Nc1cc(S(=O)(=O)N(C)C)ccc1Cl)CC(=O)Nc1ccc(F)cc1 | 42% (active)
CC1CCN(C(=S)c2ccc(-c3ccc(Cl)cc3Cl)o2)CC1 | inactive
CCCCN(CC)C(=O)C1CCCN(S(=O)(=O)c2cccc3nsnc23)C1 (centres undefined) | inactive
CCOC(=O)Cc1cc(=O)[nH]c(=O)[nH]1 | inactive
O=[N+]([O-])/C=C/c1ccc2c(ccn2Cc2ccccc2)c1 | 44.5% (active)
CCOc1ccc(C2c3[nH]c4ccccc4c3CCN2Cc2cccn2-c2ncccn2)cc1 (centres undefined) | 25.5% (active)
